Screening results as filed in PubChem BioAssay.
Compounds with a hit are over-represented: about 12% of the library has one in this group of screens.
PLK1 PBD inh: qHTS for Inhibitors of PLK1-PDB (polo-like kinase 1 - polo-box domain): Primary Screen; Serine/threonine-protein kinase PLK1 (Homo sapiens), P53350; Plk1 PBD binding of FITC phosphopeptide, fluorescence polarization; Potency, µM, inactives show max response, negative = inhibition, hits mostly inhibitors; hit rate 2.8% among 360,000; AID 720504, 2013; also: series mostly up to about 57 µM; % is scaled to controls: 0 for no effect and ±100 for the full control effect; nearly all actives have a fitted effect of over 65% in size
G9a inh: qHTS Assay for Inhibitors of Histone Lysine Methyltransferase G9a. G9a H3K9 monomethylation, AlphaScreen, 2 h. hit rate 8.8% among 350,000. Histone-lysine N-methyltransferase EHMT2 (Homo sapiens), Q96KQ7. Potency, µM (doses to about 102 µM), inactives show at the top dose activity, negative = inhibition, actives largely listed as inhibitors; also: % is scaled to controls: 0 for no effect and ±100 for the full control effect; nearly all actives have a fitted effect of over 75% in size
Target sequence (Q96KQ7 913-1193 limits assumed): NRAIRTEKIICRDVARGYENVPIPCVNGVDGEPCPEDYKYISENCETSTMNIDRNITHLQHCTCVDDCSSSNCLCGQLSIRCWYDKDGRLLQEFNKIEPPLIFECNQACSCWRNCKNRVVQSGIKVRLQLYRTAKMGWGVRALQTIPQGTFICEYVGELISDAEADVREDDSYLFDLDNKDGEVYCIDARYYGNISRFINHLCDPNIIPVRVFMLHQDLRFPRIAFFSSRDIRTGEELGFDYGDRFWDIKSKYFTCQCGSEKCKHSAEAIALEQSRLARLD
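G9a (20 nM) was preincubated 15 min with compound, then reacted 2 h at room temperature with 500 nM biotin-H3K9 peptide and 20 µM SAM. Monomethyl-H3K9 detected by AlphaScreen using anti-H3K9me1 antibody.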
HP1b binding inh: HTS for Inhibitors of HP1-beta Chromodomain Interactions with Methylated Histone Tails; hit rate 0.56% among 390,000; Chromobox protein homolog 1 (Homo sapiens), P83916; AlphaScreen HP1-beta / biotin-H3K9me3 peptide binding; Potency, µM (doses to about 114 µM), without a hit: at the top dose activity change, negative = inhibition, hits mostly inhibitors; also: nearly all actives have a fitted effect of over 70% in size
Target sequence (P83916 whole entry, looked up): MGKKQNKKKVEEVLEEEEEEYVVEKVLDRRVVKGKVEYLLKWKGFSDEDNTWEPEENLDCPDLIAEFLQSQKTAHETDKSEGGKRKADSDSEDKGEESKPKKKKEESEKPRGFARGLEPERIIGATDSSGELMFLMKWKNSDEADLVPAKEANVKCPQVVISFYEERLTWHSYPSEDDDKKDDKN
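AlphaScreen: HP1-beta (50 nM) preformed 30 min with biotin-H3(1-18)K9me3 peptide (50 nM) in PBS pH 7.4, 0.01% Tween-20. Compound added for 30 min at RT, then streptavidin donor/nickel chelate acceptor beads (10 ug/mL) for 30 min.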
Sfp inh: qHTS Assay for Inhibitors of Bacillus subtilis Sfp phosphopantetheinyl transferase (PPTase); AID 1490, 2009; hit rate 3.5% among 310,000; Biochemical Sfp PPTase activity, qHTS; Potency, µM, for the others: largest response in the series, negative = inhibition, hits mostly inhibitors;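 also: the enzyme is Sfp with the accession as filed and its product quenches rhodamine fluorescence; 0% = enzyme reaction without inhibitor and -100% = no enzyme wells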
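Fluorescence-quenching assay: 15 nM Sfp-PPTase preincubated 15 min at room temperature with compound, then 5 uM rhodamine-CoA and 12.5 uM BHQ-2-labelled YbbR peptide added. Fluorescence (ex 525/em 598 nm) read at start and after 30 min; difference gives rate.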
BAZ2B block: qHTS Assay for Inhibitors of BAZ2B. hit rate 4.4% among 360,000. Potency, µM (doses to about 114 µM), for the others: at the top dose activity change, negative = inhibition, usual class: inhibitors. Bromodomain adjacent to zinc finger domain protein 2B (Homo sapiens), Q9UIF8. AlphaScreen BAZ2B-H3K14Ac peptide displacement; also: % is scaled to controls: 0 for no effect and ±100 for the full control effect; nearly all actives have a fitted effect of over 60% in size
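BAZ2B (50 nM) with biotin-H3(5-23)K14Ac peptide (50 nM) in PBS pH 7.4, 0.01% Tween-20, preformed 30 min, then compound 30 min at room temperature; top concentration 110uM. AlphaScreen streptavidin donor/nickel chelate acceptor beads (10 ug/mL final), 20 min dark, signal read.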
JMJD2A Tudor inh: qHTS Assay for Inhibitors of JMJD2A-Tudor Domain; Potency, µM (series often up to 114 µM), for the others: at the top dose activity change, negative = inhibition, most hits filed as inhibitors; AlphaScreen JMJD2A-Tudor / H3K4me3 peptide binding; Lysine-specific demethylase 4A (Homo sapiens), O75164; hit rate 4.4% among 390,000; also: % is scaled to controls: 0 for no effect and ±100 for the full control effect; nearly all actives have a fitted effect of over 50% in size
An asterisk follows results filed as active; ? = inconclusive; nt = no result shown; [ ] = another dose, or the depositor's remark. Calls follow the shape of the dose curve; as a rule, active = well fitted curve in the direction sought with a large enough effect; inconclusive = small, poorly fitted or top-dose-only effect, or another doubt; inactive = no such curve, though single readings can be large; an effect the other way counts as inactive or inconclusive. Potency is read from the fitted curve at half-maximal effect.

SMILES	PLK1 PBD inh	G9a inh	HP1b binding inh	Sfp inh	BAZ2B block	JMJD2A Tudor inh
CC(C)CCN(C(=O)Nc1ccc(Cl)cc1)C1CCN(C(C)C)CC1	-15%	25%	20%	0%	13%	-9%
Cc1ccc(/C=c2\sc3nc(-c4ccco4)nn3c2=O)o1	9.5µM*	18µM*	22µM*	25µM*	50µM*	-16%[11.4 µM]
CC1=NN(c2ccccc2)C(=O)C1/C=C1\NC(=S)NC1=O (centres undefined)	19µM*	?	?	-3%	?	56µM*
COc1ccc(CN2CCNC(=O)C2CC(=O)NC2CCCCC2)c(OC)c1 (centres undefined)	-4%	nt	21%	12%	-12%	-11%
C=C(C)CSC1=C(C#N)C(c2ccsc2)CC(=O)N1 (centres undefined)	-24%	3%[12.7 µM]	11%	28µM*	15%	-14%
CCn1c(N)c(C(=O)NCCCOC)sc1=S	21µM*	28µM*	50µM*	20µM*	?	-24%
COc1ccc(CN(C)C(=O)c2cccc(S(=O)(=O)N3CCCc4ccccc43)c2)c(OC)c1OC	4%	nt	21%	nt	nt	-10%
COc1ccc(C(CCNCc2ccc(N(C)C)cc2)C(C)C)cc1 (centres undefined)	5%	32µM*	?	0%	25µM*	32µM*
O=C1c2ccccc2C(c2nnnn2-c2ccc3c(c2)OCCO3)N1Cc1ccco1 (centres undefined)	-17%	nt	nt	nt	nt	nt
Nc1ccc(Cn2ccc3c4c(N)nc(N)nc4ccc32)cc1	2%	nt	79µM*	nt	nt	45µM*
COc1cc(OC)cc(-c2nnc3n2N=C(c2ccc(OC)cc2OC)CS3)c1	nt	nt	nt	56µM*	nt	?
COC(=O)c1cc(NS(=O)(=O)c2ccc(N3CCCCCC3)c([N+](=O)[O-])c2)cc(C(=O)OC)c1	-11%	45µM*	-25%	-3%	?	?
C[n+]1ccccc1Nc1cc([N+](=O)[O-])ccc1N	1%	11µM*	22%	-10%	?	-7%
COc1ccccc1NC(=O)NC1(C)CCS(=O)(=O)C1 (centres undefined)	0%	-7%	?	19%	4%	-16%
COCCN1CCc2[nH]c(=S)[nH]c(=O)c2C1	-3%	32µM*	25%	56µM*	?	-2%
CC1(C)CC(=O)C(C(C#Cc2ccccc2)C2=C(O)CC(C)(C)CC2=O)=C(O)C1	4.2µM*	13µM*	28%	?	?	-6%
Cc1ccc(Cl)c2c1N[C@@H](c1ccc(C(=O)O)cc1)[C@H]1CC=C[C@@H]21	nt	?	5%	nt	?	?
CC(C)=CCc1cc([C@@H]2CC(=O)c3ccc(O)c(CC=C(C)C)c3O2)ccc1O	-2%	nt	7%	nt	nt	?
CN(CC(=O)NCC1CCCCC1)CC(=O)Nc1ccc(F)cc1	-7%	?	29%	nt	-5%	-14%
CNC(=S)N1CCN(S(=O)(=O)c2ccc3ccccc3c2)CC1	-10%	-24%	13%	9%	-37%	-26%
CCCCOCCCNC(=O)C[C@@H]1C[C@@]2(C(=O)OC)CC(C)(C)CC=C2N(Cc2ccco2)C1=O	-6%	nt	nt	nt	nt	nt
CN(C)CCCN(C(=O)c1cccc(N2C(=O)CCC2=O)c1)c1nc2cc3c(cc2s1)OCO3	-2%	?	39%	6%	nt	-5%[11.4 µM]
Cc1cc(C)c(NC(=O)Cn2nnc(C(=O)NCc3ccc4c(c3)OCO4)c2N)c(C)c1	?	17%[59 µM]	15%	-1%	-16%	56µM*
O=C(NCCCN1CCOCC1)c1ccc2c(=O)n(Cc3ccccc3)c(=S)[nH]c2c1	4%	50µM*	39%	5%	-26%	-10%
CCOc1ccc2cc(S(=O)(=O)n3ccnc3C)ccc2c1	-29%	?	32%	40µM*	-33%	-18%
SMILES	PLK1 PBD inh	G9a inh	HP1b binding inh	Sfp inh	BAZ2B block	JMJD2A Tudor inh
Cc1cc(N=Nc2ccccc2C(=O)O)c(C)c(C)c1O	-29%	32µM*	?	0%	28µM*	-21%[11.4 µM]
C=CC[C@H]1CC(Cc2ccccc2)=C[C@H](CC=C)N1	24µM*	45µM*	?	13%	-5%	?
CCOC(=O)N1CCN(C(=O)CN2C(=O)NC(c3ccccc3)(c3ccccc3)C2=O)CC1	-5%	-6%	11%	1%	-5%	-18%
Cc1ccc(S(=O)(=O)CCC(=O)OCC(=O)NCc2ccc(F)cc2)cc1	-1%	nt	nt	nt	nt	nt
O=C(N/N=C/c1ccc(-c2ccc(Cl)c(C(=O)O)c2)o1)c1cc2c(ccc3ccccc32)o1	?	nt	?	?	28µM*	-8%[11.4 µM]
CSc1ccc(CN2CCc3c([nH]c4ccccc34)C2)cc1	-4%	nt	?	-17%	?	3.2µM*
CCc1ccc(/C(C)=N/NS(=O)(=O)c2ccc(OC)cc2)s1	2%	13%	25%	5%	-16%	5%
O=C(CSc1nnc2ccccn12)NNC(=O)c1ccccc1F	8%	nt	11%	nt	nt	-5%
CCCC(=O)NCc1ccncc1	nt	10%	nt	19%	-4%	nt
c1ccc(Oc2ccc(-n3cnnn3)cc2)cc1	-8%	-2%[59 µM]	25%	7%	7%	-2%
CN1CCC(=O)N([C@H](CO)c2ccccc2)CC1	-21%	45µM*	52%	14%	-27%	-20%
COc1ccccc1N1CCN(C(=O)CCCNC(=O)Cn2cnc3sc(C)c(C)c3c2=O)CC1	-8%	-2%[59 µM]	18%	13%	4%	-9%
CCCN(CCC)C1CC(=O)N(Cc2ccccc2)C1=O (centres undefined)	-14%	25µM*	66%	?	-22%	-15%
CC(=O)c1cc(NC(=O)c2ccc(Cl)cc2)c(=O)oc1/C=C/N(C)C	2%	?	31%	56µM*	-11%	1%[57.1 µM]
Cc1ccc(S(=O)(=O)NCc2ccc(N3CCN(C(=O)OC(C)(C)C)CC3)cc2)cc1	-12%	44%	20%	3%	-22%	-17%
